Source: PubChem BioAssay AID624297 (National Center for Advancing Translational Sciences (NCATS), 2012)
In all, about 340,000 compounds went through this assay and about 6,200 (1.8%) were called active. About 10% were inconclusive and are not listed. Calls come from the whole dose curve; as a rule, active = well fitted activation curve with a large enough effect; inconclusive = small, poorly fitted or top-dose-only effect; inactive = no such curve, though single readings can be large or run the other way. Shown is part of a subset that was picked to be rich in actives.

Test: A quantitative high throughput screen for small molecules that induce DNA re-replication in SW480 colon adenocarcinoma cells. Note: nearly all actives have a fitted effect of over 55% in size.
Details: Hoechst DNA content imaging, 48 h; series mostly up to 46.1 µM
How it was run: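 Readout is total intensity of Hoechst-stained nuclei, excited at 405 nm and collected at 500-530 nm. Compound treatment lasted 48 hr at 37 C in 5% CO2 before staining.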
Potency is the fitted concentration of half-maximal effect.

Potency, inactive:
Cc1ccc(NC(=O)c2c(NC(=O)CCC(=O)O)sc3c2CCCCC3)cc1, Cc1ccc(S(=O)(=O)N2CCN(C(=O)c3cc(S(=O)(=O)N4CCOCC4)ccc3F)CC2)cc1, COC(=O)C1=C(C)N(c2ccc(Br)cc2)C(=O)/C1=C\c1ccco1, COc1ccc(C(=O)O)cc1S(=O)(=O)NC1CCN(Cc2ccccc2)CC1, CC(=O)N1CCc2ccc(N)cc21, CCCN(CCC)S(=O)(=O)c1cc2c(cc1Br)CCN2C(=O)CC, O=C(CN1C(=O)NC(Cc2c[nH]c3ccccc23)C1=O)Nc1ccccc1C(F)(F)F (stereo not given), O=C(O)c1ccc([N+](=O)[O-])cc1Sc1ccsc1, COc1ccc(-c2csc(NC3OC(=O)c4ccccc43)n2)cc1 (stereo not given), O=C(COC(=O)CN1C(=O)C2CCCCC2C1=O)Nc1ccc(F)c(F)c1F (stereo not given), CC(NC(=O)COC(=O)CCC(=O)c1ccc(Cl)cc1)c1ccccc1 (stereo not given), Cc1nc2ccc(NC(=O)c3cccc(S(=O)(=O)N4CCOCC4)c3)cc2s1, CCCOc1ccc(Cn2ccnc2)cc1[N+](=O)[O-], C[C@]12CC[C@H](O)CC1=CCC1C2CC[C@@]2(C)C1CC[C@@H]2NC(=O)CCC(=O)O (stereo not given in full), CN(CCc1ccccc1)C(=O)c1cccc(NC(=O)Cc2cccc(NC(=O)C3CCCN(C(=O)CCc4ccccc4)C3)c2)c1 (stereo not given), CC(=O)Nc1ccc(OCC(=O)NCc2ccc(C)cc2)cc1, COc1ccccc1C(=O)COC(=O)COc1ccc(C#N)cc1, COc1ccc(-c2nc3cnccn3c2NC(C)(C)CC(C)(C)C)cc1O, CCCN1C2CCCC1CC(NC(=O)c1cccc(OC)c1)C2 (stereo not given), COc1ccc(CNC(=O)C[C@H]2C[C@H](C(=O)N3CCOCC3)[C@@]3(CCC4CCCC4)c4[nH]c5ccc(Cl)cc5c4CCN3C2=O)cc1OC, Cc1ccc(S(=O)(=O)Nc2ccc(F)c(S(=O)(=O)N3CCOCC3)c2)cc1, Cc1ccc(S(=O)(=O)N2CCCCC2)cc1C(=O)N(C)CC(=O)Nc1cccc(F)c1, O=C(COC(=O)C1CCCO1)Nc1nc(-c2ccc(F)cc2)cs1 (stereo not given), Cc1ccc(-c2cc(=O)c3ccc(F)cc3[nH]2)cc1, O=c1c2ccccc2ncn1CCc1ccncc1, Cc1ccc(NC(=O)CC(=O)Nc2ccc(C)cc2)cc1, C=CCC[C@H](Cc1ccc(F)cc1)C(=O)OC[C@H](C)NC(=O)[C@H](CC=C)CC(=O)N(CCO)Cc1ccccc1, O=C1NC(c2ccccc2)Cc2ccncc21 (stereo not given), COc1ccc(CSc2nc(N3CCOCC3)c3c(c2C#N)CC(C)(C)OC3)cc1, CCOc1cc(NC(=O)c2ccccc2C(=O)O)c(OCC)cc1NC(=O)c1ccccc1F, O=C(Nc1ccccn1)C1CCN(S(=O)(=O)c2ccccc2)CC1, CC[C@]12c3[nH]c4ccc(Cl)cc4c3CCN1C(=O)[C@@H](CC(=O)NCCN1CCOCC1)C[C@@H]2C(=O)N1CCN(C(=O)C2CC2)CC1, O=C(Nc1ccc(C2CC2(Cl)Cl)cc1)c1cccc([N+](=O)[O-])c1 (stereo not given), O=C(CNC(=O)c1cc(S(=O)(=O)N2CCOCC2)ccc1N1CCCC1)Nc1ccc(F)c(F)c1, O=C(NCC(c1cccs1)N1CCOCC1)c1cc(-c2ccccn2)nc2ccccc12 (stereo not given), Cc1noc(C)c1NC(=O)Nc1cccc2c1O[C@H](CN(C)S(=O)(=O)c1c(C)noc1C)[C@@H](C)CN([C@H](C)CO)C2=O, Cc1ccc(S(=O)(=O)c2cc3c(=O)n4cccc(C)c4nc3n(CCc3ccccc3)c2=N)cc1C, CC1C(=O)N(Cc2ccccc2)c2ccccc2N1C(=O)c1ccccc1 (stereo not given), Cc1ccc(S(=O)(=O)N2CCN(C(=O)Cn3c(=O)cnc4ccccc43)CC2)c(C)c1, CC1CN(C(=O)c2ccc([N+](=O)[O-])s2)CC(C)O1 (stereo not given), COc1ccc(C(=O)Nc2cccc(/C=C(/CCC(=O)O)c3nc4ccccc4s3)c2)cc1, COc1ccc(-c2c(C)cc3oc(=O)cc(-c4ccccc4)c3c2C)cc1OC, CCOc1cc(C(=O)N(Cc2ccccc2)c2ccc(C)cc2)ccc1OCC(=O)N1CCOCC1, O=C(NCCC(=O)N1O[C@@H]2C=C[C@H]1C2)OCC1c2ccccc2-c2ccccc21, NC(=O)C1CCN(C(=O)c2cc(S(=O)(=O)N3CCN(c4ccccc4)CC3)ccc2Cl)CC1, O=C(NCCN1CCOCC1)c1ccc2c(c1)N(Cc1ccc(Cl)cc1)CCS2, COc1ccc(/C=C/C(=O)OCC(=O)N2CCN(S(=O)(=O)c3ccc(C)cc3C)CC2)cc1OC, C#CCOCCOCCOCCNc1nc(N2CCN(C(=O)Cn3cc(CCO)nn3)CC2)nc(N2CCN(C(=O)Cn3cc(CCCN=C(N)N)nn3)CC2)n1, O=C(NN=Cc1ccc(N2CCOCC2)cc1)c1cc2ccccc2cc1O, O=C(Nc1cccc(S(=O)(=O)N2CCOCC2)c1)C12CC3CC(CC(C3)C1)C2

Potency, active:
COc1ccc(C2=NOC(C(=O)NCc3ccco3)C2)cc1OC (stereo not given) 13 µM, Cc1cc(-c2ccc(C)c(S(=O)(=O)NCCCN(Cc3ccccc3)C(C)C)c2)on1 18.4 µM, CCn1c(=N)c(S(=O)(=O)c2ccc(F)cc2)cc2c(=O)n3ccccc3nc21 20.6 µM, COc1ccc(OC)c2[nH]c(=O)c(CCNC(=O)C(=O)c3c[nH]c4ccccc34)cc12 20.6 µM, Cc1c(/C=N\NC(=O)c2cc3ccccc3o2)c2ccccc2n1C 9.2 µM, COc1ccc(N2C(=O)/C(=C\c3ccco3)N=C2SCC(N)=O)cc1Cl 18.4 µM, O=C1/C(=C\c2ccc(O)cc2)CCC1CNc1ccc(Cl)cc1 (stereo not given) 16.4 µM, CC(C)(C)n1cnnc1Sc1ccc([N+](=O)[O-])cn1 18.4 µM, O=C(CSc1cccc[n+]1[O-])c1ccc(-c2ccccc2)cc1 2.82 µM, CCCC1=Nc2cc(C(=O)NCc3ccco3)ccc2Sc2ccccc21 5.17 µM
